Values joined by “and” are separate entries in the source; they are usually repeats but may differ in a detail not shown here. Identical values can stand only once. Records with an inconclusive call do not appear. Some compounds were tested as several samples or in several runs, with calls that do not always agree. Active and inactive are the calls of the source. The calls were made as follows: active = hit-call score of the fitted dose curve at least 0.9, where 1 is the maximum; inconclusive = response in the unintended direction; inactive = score below 0.9.
These molecules were tested against Cellular tumor antigen p53 (Homo sapiens) (UniProt P04637) (assay: TOX21_p53_BLA_p5_ratio: Tox21 HCT-116 p53 Agonism Beta-lactamase Assay, Ratio, Phase 5 (AID 2283599)).
From the text: TOX21_p53_BLA_p5 is a cell-based, single-readout assay that uses HCT116, a human intestinal cell line, […] in a 1536-well plate.TOX21_p53_BLA_p5_ratio is an assay readout measuring reporter gene via receptor activity and designed using inducible reporter (beta lactamase induction) detected with GAL4 b-lactamase reporter gene. The signal is derived from the ratio of cleaved (ch2) to uncleaved (ch1) reporter gene substrate used as the measure of target activity.Data from the assay component TOX21_p53_BLA_p5_ratio was analyzed into 1 assay endpoint. This assay endpoint, TOX21_p53_BLA_p5_ratio, was analyzed in the positive analysis fitting direction relative to DMSO as the negative control and baseline of activity. Using a type of inducible reporter, gain-of-signal activity can be used to understand changes in the reporter gene as they relate to the gene TP53. Furthermore, this assay endpoint can be referred to as a primary readout, because this assay has produced multiple assay endpoints and this ratio serves a reporter gene function to understand target activity. To generalize the intended target to other relatable targets, this assay endpoint is annotated to the DNA binding intended target family, where the subfamily is tumor suppressor.
Thawing Method: Place 14 mL of pre-warmed thaw medium into a 15 mL of conical tub. Remove the vial of cells to be thawed from liquid nitrogen and thaw rapidly by placing at 37C in a water bath with gentle agitation for 1-2 minutes. Decontaminate the vial by wiping with 70% ethanol before opening in a biological safety cabinet. Transfer the vial contents drop-wise into 14 mL of thaw medium in a sterile 15-mL conical tub. Centrifuge cells at 900 rpm for 4 minutes and resuspend in thaw medium. Transfer contents to the T75 tissue culture flask containing Thaw Medium and place flask in a humidified 37C/5% CO2 incubator. Switch to growth medium at first passage.Propagation Method: Aspirate medium, rinse once in DPBS, add 0.25% Trypsin/EDTA and swirl to coat the cell evenly. Add an equal volume of Growth Medium to inactivate Trypsin after 2-3 minutes incubation at 37C. Centrifuge cells at 900 rpm for 4 minutes and resuspend in growth medium. Cell should be passage or fed at least twice a week.Assay Protocol: Harvest cells from culture in growth medium and resuspend in assay medium. 2.2 Dispense 4000 cells/5 uL/well into 1536-well black/clear bottom plates using a Multidrop dispenser. After the cells were incubated at 37C for 5 hours, 23 nL of compounds dissolved in DMSO were transferred to the assay plate by a PinTool resulting in a 217-fold dilution. Incubate the plates for 16 hours at 37C, 5% CO2. Add 1 uL of 6X LiveBLAzer FRET B/G (CCF4-AM) Substrate Mixture to each well using a BioRAPTR dispenser and incubate the plates at room temperature for 2 hours. Measure fluorescence intensity at 460 and 530 nm emission and 405 nm excitation by an Envision detector. Data is expressed as the ratio of 460nm/530nm emissions. Add 4 uL of Cell-titer Glo to each well using BioRAPTR and incubate the plates at room temperature for 2 hours. Measure fluorescence intensity by a VewLux plate reader.

Chain of Cellular tumor antigen p53 (Homo sapiens) (P04637 whole entry, looked up, the tested form may be a part): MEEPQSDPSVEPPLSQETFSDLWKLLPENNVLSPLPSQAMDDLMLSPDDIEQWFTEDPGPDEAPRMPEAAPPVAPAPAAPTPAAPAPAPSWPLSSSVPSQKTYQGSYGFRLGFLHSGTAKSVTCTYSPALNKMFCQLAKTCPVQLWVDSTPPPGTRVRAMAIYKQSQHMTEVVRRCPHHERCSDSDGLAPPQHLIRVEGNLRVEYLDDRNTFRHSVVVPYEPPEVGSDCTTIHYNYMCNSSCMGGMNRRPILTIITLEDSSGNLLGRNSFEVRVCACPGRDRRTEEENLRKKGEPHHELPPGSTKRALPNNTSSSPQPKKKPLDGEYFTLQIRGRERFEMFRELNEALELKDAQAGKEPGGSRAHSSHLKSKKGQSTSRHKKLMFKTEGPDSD

SMILES	AC50	outcome
Nc1ccc(Cl)cc1N	74.7 µM (active)	inactive
c1ccc2c(c1)oc1ccccc12		inactive
Cn1cc(-c2ccccc2)c(=O)c(-c2cccc(C(F)(F)F)c2)c1		inactive
O=P(OCCCl)(OCCCl)OCCCl		inactive
c1ccc(N=Nc2ccccc2)cc1		inactive
[O-][Cl+]O		inactive
Nc1ccc([N+](=O)[O-])cc1		inactive
CC(C)(C)OOC(=O)c1ccccc1		inactive
COC(=O)Nc1nc2ccccc2[nH]1	15 µM (active) and 15.4 µM (active)	
Cc1ccc(N)cc1		inactive
O=[N+]([O-])c1ccc(Oc2ccc(Cl)cc2Cl)cc1		inactive
CCN(CC)CCO		inactive
CCCCOC(=O)c1ccccc1C(=O)OCc1ccccc1		inactive
CO[C@@H]1[C@H](OC(=O)NC(=O)CCl)CC[C@]2(CO2)[C@H]1[C@@]1(C)O[C@@H]1CC=C(C)C		inactive
Nc1cc(Cl)cc(C(=O)O)c1Cl		inactive
Oc1ccccc1Cl		inactive
CCCSC(=O)N(CCC)CCC		inactive
CC(C)(OOC(C)(C)c1ccccc1)c1ccccc1		inactive
O=C(N[C@H](c1ccccc1)[C@@H]1CN2CCC1CC2)c1c(Cl)ccc(C(F)(F)F)c1Cl		inactive

SMILES	AC50	outcome
OCCCBr		inactive
COP(=S)(OC)SCN1C(=O)c2ccccc2C1=O		inactive
CC(C)N(Cc1ccccc1)C(=O)C(C)(C)C		inactive
c1ccc(NNc2ccccc2)cc1		inactive
CCCCCCCCn1sccc1=O		inactive
COc1cc(C=O)cc2c1[C@H](COC(N)=O)[C@]1(OC(C)=O)ON2C[C@H]2[C@@H]1N2C(C)=O	0.546 µM (active)	
CN(C)c1ccc(C(=O)c2ccc(N(C)C)cc2)cc1	690 nM (active) and 351 nM (active)	
Nc1ccc(Oc2ccc(N)cc2)cc1		inactive
CCCCCOC(=O)c1ccccc1C(=O)OCCCCC		inactive
C1=Cc2cccc3cccc1c23		inactive
O=C1CCCO1		inactive
Clc1ccc(C(c2ccc(Cl)cc2)C(Cl)(Cl)Cl)cc1	82.5 µM (active) and 43.3 µM (active)	inactive
Cc1cccc(N)c1N		inactive
CCCCC(CC)COC(=O)c1ccc(C(=O)OCC(CC)CCCC)c(C(=O)OCC(CC)CCCC)c1 (stereo not given)		inactive
Brc1ccc(Oc2ccccc2)cc1		inactive
Cc1ccc([N+](=O)[O-])cc1		inactive
c1ccc(C2CO2)cc1 (stereo not given)		inactive
CC(C)(C)OOC(C)(C)CCC(C)(C)OOC(C)(C)C		inactive
CCCCCCCCOC(=O)c1ccc(C(=O)OCCCCCCCC)c(C(=O)OCCCCCCCC)c1		inactive
